In experiment [1] the test system is TRPC4 beta (transient receptor potential cation channel C4), mouse. Description: TRPC4 cation channel opening, retest – cell-based, Fluo4 calcium, HEK293 TRPC4beta/mu-opioid, duplicates, 10 µM, confirmation (AID 2426;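 active means fluorescence ratio normalized to control raised more than 50% in primary screen plus both repeat runs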;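 on activation: percent rise of integrated ratio over buffer wells lacking compound which define 0%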). Conditions: Fluo4 calcium fluorescence, at 10 µM; stronger effect = higher value.
For experiment [2], the system named is transient receptor potential cation channel C4 beta (TRPC4), mouse. Description: TRPC4 cation channel opening, second retest – cell-based, second round, Fluo4, HEK293 TRPC4beta/mu-opioid, 1 µM, confirmation (AID 2461;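 active means primary screen active and over 50% activation in each of two duplicate runs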;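 on activation: 0% = wells without test compound as baseline of integrated fluorescence ratio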). To be noted: Fluo4 calcium fluorescence, at 1 µM; stronger effect = higher value.
The test system of experiment [3] is TRPC4 (transient receptor potential cation channel C4 beta), mouse. Description: potentiation of DAMGO EC20 TRPC4 response – cell-based, second round, Fluo-4, HEK293 TRPC4beta/mu-opioid, 1 µM, confirmation (AID 2554;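 active means primary screen hit whose fluorescence ratio, in both repeats, exceeds the weak agonist control mean by 3 SD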). To be noted: DAMGO EC20, Fluo-4 calcium flux, at 1 µM; stronger effect = higher value. (Calcium flux is commonly read through the fluorescence of an indicator in the cells.)

For experiment [4], the system named is TRPC4 beta (transient receptor potential cation channel C4), mouse. Description: potentiation of DAMGO EC20 TRPC4 response – cell-based, Fluo-4, HEK293 TRPC4beta/mu-opioid, confirmation (AID 2555;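 active means primary screen hit whose calcium fluorescence ratio, in both repeats, exceeds the weak agonist control mean by 3 SD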). Conditions: DAMGO EC20, Fluo-4 calcium flux, at 10 µM; stronger effect = higher value.
Experiment [5] has as its target Short transient receptor potential channel 4 (Mus musculus) (UniProt Q9QUQ5). Description: blockers of DAMGO-evoked TRPC4 calcium flux – cell-based, Fluo4, HEK293 TRPC4beta/mu-opioid, confirmation (AID 2636;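 active means calcium signal cut by more than 3 SD below the full-agonist control yet still positive, in both repeats and the earlier primary screen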). Conditions: at 10 µM; stronger effect = higher value.
Experiment [6] shares this target. Description: blockers of DAMGO-evoked TRPC4 calcium flux – cell-based, second round, Fluo4, HEK293 TRPC4beta/mu-opioid, 1 µM, confirmation (AID 2637;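 active means calcium signal ratio cut to more than 3 SD under the fully stimulated control mean yet still positive, in both repeats and the primary screen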). Conditions: at 1 µM; stronger effect = higher value.
Experiment [7] has the same target. Description: potentiation of DAMGO-evoked TRPC4 calcium signal – cell-based, HEK293 TRPC4/mu-opioid, Fluo-4 calcium, EC20 DAMGO, dose response (AID 434941;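 active means earlier screen potentiator hit that boosts the TRPC4 ion channel at some dose, with a dose response; inactive means no potentiation, no dose response, or not a prior hit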;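 further: calcium entry triggered by an EC20 dose of DAMGO at the co-expressed mu-opioid receptor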).
Experiment [8] has the same target. Description: block of DAMGO-driven TRPC4 calcium entry – cell-based, HEK293 TRPC4/mu-opioid, Fluo-4 calcium, dose response (AID 434942;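 active means primary screen inhibitor hit that blocks the TRPC4 channel at some tested dose, yielding a dose curve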).
The target in experiment [9] is Short transient receptor potential channel 6 (Mus musculus) (UniProt Q61143). Description: TRPC6 blockade by TRPC4 inhibitor hits – cell-based, HEK293, membrane potential dye, duplicate, selectivity assay for TRPC4 inhibitor project, confirmation (AID 434948;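 active means active in primary screen and both duplicates, each dropping signal beyond three positive-control SD with fluorescence still positive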). To be noted: HEK293 TRPC6, membrane potential dye fluorescence, at 10 µM, stimulated with maximal-effect acetylcholine; stronger effect = higher value.

The target is the same in experiment [10]. Description: TRPC6 opening by TRPC4 activator hits – cell-based, HEK293, membrane potential dye, duplicate, selectivity assay for TRPC4 activator project, confirmation (AID 434950;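 active means membrane potential signal rise above negative control mean plus 3 SD in both duplicates, also active in the earlier TRPC4 screen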;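 on activation: 0% = buffer only wells and 100% = acetylcholine maximal-effect wells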). Conditions: HEK293 TRPC6, membrane potential fluorescence, at 10 µM; activation: stronger effect = higher value; outcome: activation.
Experiment [11] has the same target. Description: positive modulators of mouse TRPC6 channel – HEK293 cells, membrane potential dye, duplicate, selectivity assay for TRPC4 potentiator project, confirmation (AID 434952). To be noted: HEK293 TRPC6, membrane potential dye fluorescence, at 10 µM, maximal acetylcholine added after compound; stronger effect = higher value.
Experiment [12] has as its target Short transient receptor potential channel 4 (Mus musculus) (UniProt Q9QUQ5). Description: calcium flux activators in TRPC4/5HT1a cells, counter-screen for TRPC4 activator project, cell-based, second counter screen, HEK293 TRPC4/5HT1a, Fluo-4 (AID 434977;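 active means calcium signal rise above buffer-control mean plus 5 SD in both duplicates, and also a hit in the primary screen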;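 on activation: plate controls were assay buffer for no effect and maximal serotonin response for full effect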). Conditions: Fluo-4 calcium flux, at 10 µM; stronger effect = higher value.
Experiment [13] can be described thus: serotonin-gated TRPC4 signal block – cell-based, second counter screen, HEK293 TRPC4/5HT1a, Fluo-4, counter-screen for TRPC4 inhibitor project, confirmation (AID 434978;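 active means primary screen active whose calcium signal fell more than 3 SD beyond the full-serotonin control mean in both duplicate plates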;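 further: serotonin given first at submaximal then at maximal dose after compound preincubation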). To be noted: Fluo-4 calcium flux, at 10 µM, serotonin added to trigger calcium flux; stronger effect = higher value. For orientation: The purpose of a counterscreen is to sort out artefacts and off-target activity.

Experiment [14] concerns TRPC4 (mouse), co-expressed with 5HT1a in HEK293. Description: enhancement of serotonin-evoked TRPC4 response – cell-based, second counter screen, HEK293 TRPC4/5HT1a, Fluo-4, counter-screen for TRPC4 potentiator project, confirmation (AID 434979;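 active means signal rise over 3 SD above mean of control wells given weak agonist, in both repeats and first screen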). Conditions: Fluo-4 calcium flux, at 10 µM, serotonin added at its EC20 dose; stronger effect = higher value.
Experiment [15] in a line: nonspecific calcium rise without TRPC4 – cell-based, HEK293 mu-opioid receptor line, counter-screen for TRPC4 activator project, confirmation (AID 449723;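 active means hit in primary screen, with calcium signal over 5 SD above buffer well mean in both duplicates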;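 further: counter screen cells carry the mu-opioid receptor alone and lack TRPC4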). Conditions: HEK293 mu-opioid cells, Fluo-4 calcium fluorescence, at 10 µM; stronger effect = higher value.
Experiment [16] is described as follows: nonspecific potentiation of DAMGO calcium response – cell-based, HEK293 mu-opioid receptor line, counter-screen for TRPC4 allosteric potentiator project, confirmation (AID 449724;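 active means calcium signal rise more than 3 SD above the low-dose agonist control mean, in both duplicate plates and the primary screen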;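 further: HEK293 cells carrying mu-opioid receptor only with no TRPC4 channel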). To be noted: HEK293 mu-opioid receptor cells, Fluo-4 calcium flux, at 10 µM, compound added before EC20 DAMGO stimulus; stronger effect = higher value.

For part of these data: Entries with a potency or affinity are not part of this list. The source made the active and inactive calls.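 How the source made its calls, unless noted: active means compound raising the membrane signal above positive-control mean plus 3 SD in both repeats, and a primary screen hit; inactive means the rest.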

Chain of Short transient receptor potential channel 4 (Mus musculus) (Q9QUQ5 whole entry, looked up): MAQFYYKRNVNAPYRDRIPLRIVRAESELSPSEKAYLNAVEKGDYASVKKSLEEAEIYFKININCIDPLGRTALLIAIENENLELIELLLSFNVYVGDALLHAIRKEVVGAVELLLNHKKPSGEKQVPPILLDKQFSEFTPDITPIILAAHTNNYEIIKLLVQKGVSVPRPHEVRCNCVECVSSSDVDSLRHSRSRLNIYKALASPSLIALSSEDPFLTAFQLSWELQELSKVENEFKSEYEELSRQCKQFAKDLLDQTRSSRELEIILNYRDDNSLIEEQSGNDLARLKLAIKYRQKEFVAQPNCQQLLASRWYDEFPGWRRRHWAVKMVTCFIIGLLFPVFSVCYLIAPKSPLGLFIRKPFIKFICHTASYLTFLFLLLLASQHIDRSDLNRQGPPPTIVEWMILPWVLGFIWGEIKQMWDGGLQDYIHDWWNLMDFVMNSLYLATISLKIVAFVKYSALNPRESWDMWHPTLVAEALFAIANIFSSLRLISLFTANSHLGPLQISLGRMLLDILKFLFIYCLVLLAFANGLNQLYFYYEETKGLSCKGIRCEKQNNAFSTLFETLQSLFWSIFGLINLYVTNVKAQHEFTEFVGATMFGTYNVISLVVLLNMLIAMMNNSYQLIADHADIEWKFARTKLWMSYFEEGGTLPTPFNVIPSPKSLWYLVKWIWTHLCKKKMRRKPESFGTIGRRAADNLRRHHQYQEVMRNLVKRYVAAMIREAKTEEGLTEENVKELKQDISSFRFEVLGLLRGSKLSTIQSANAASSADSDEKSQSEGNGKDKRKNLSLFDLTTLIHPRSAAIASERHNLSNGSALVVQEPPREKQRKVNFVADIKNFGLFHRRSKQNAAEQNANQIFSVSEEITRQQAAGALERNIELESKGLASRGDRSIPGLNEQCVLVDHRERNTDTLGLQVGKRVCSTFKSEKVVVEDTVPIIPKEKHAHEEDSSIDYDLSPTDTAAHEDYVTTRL
Chain of Short transient receptor potential channel 6 (Mus musculus) (Q61143 whole entry, looked up): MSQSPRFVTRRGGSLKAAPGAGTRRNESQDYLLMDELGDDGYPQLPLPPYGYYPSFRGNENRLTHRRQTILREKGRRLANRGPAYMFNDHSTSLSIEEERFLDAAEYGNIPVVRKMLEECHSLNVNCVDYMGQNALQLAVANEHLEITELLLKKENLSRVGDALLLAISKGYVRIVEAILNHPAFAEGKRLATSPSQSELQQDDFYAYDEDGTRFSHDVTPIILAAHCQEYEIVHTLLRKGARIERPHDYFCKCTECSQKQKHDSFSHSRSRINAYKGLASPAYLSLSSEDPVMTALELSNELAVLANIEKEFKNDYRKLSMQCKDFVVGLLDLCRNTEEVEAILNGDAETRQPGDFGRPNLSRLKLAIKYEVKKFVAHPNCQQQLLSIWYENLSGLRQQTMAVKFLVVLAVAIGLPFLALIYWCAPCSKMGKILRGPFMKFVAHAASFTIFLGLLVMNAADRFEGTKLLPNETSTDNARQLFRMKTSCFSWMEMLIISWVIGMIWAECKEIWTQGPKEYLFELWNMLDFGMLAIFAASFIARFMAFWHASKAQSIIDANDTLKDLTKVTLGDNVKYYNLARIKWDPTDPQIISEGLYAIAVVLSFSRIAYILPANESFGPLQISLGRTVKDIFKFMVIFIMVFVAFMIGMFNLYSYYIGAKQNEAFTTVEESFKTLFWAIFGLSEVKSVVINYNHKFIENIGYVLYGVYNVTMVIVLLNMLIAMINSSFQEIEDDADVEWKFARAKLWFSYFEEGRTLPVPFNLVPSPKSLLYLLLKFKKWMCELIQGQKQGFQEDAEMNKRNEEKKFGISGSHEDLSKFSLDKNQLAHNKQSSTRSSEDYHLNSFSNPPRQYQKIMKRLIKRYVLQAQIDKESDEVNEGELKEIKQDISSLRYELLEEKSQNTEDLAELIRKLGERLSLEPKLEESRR

As to `CN(C)CCCN(C(=O)c1ccc(S(=O)(=O)N(C)Cc2ccccc2)cc1)c1nc2cc3c(cc2s1)OCO3`, the result in experiment [1], in experiment [2], in experiment [3], in experiment [4], in experiment [5] and in experiment [6] was inactive. Moreover, the outcome in experiment [7], in [8], in experiment [9], in [10], in [11] and in [12] was inactive. Further, the result in experiment [13], in experiment [14], in [15] and in [16] was inactive.
Consider `O=C(c1c(F)cccc1F)N1CCN(c2ncc(Br)cn2)CC1`, for which the activation is 158% (active) in [1], 86% (active) in experiment [2], 34% (active) in experiment [10] and 68.5% (active) in experiment [12]. In addition, the outcome in experiment [3], in experiment [4], in experiment [5], in experiment [6], in experiment [7] and in [8] was inactive. In addition, the compound was called inactive in [9], in experiment [11], in experiment [13], in experiment [14], in [15] and in experiment [16].
For the compound `CCCc1c(O)nc(SCCN(CCC)CCC)[nH]c1=O`, the activation in [1] was 96% (active); in experiment [12], 12.4% (active). The result in experiment [2], in experiment [3], in experiment [4], in [5], in [6] and in experiment [7] was inactive. The outcome in [8], in experiment [9], in experiment [10], in [11], in experiment [13] and in experiment [15] was inactive. Further, the result in [16] was inactive. For the same compound, the potentiation in [14] is 23.3% (active).
On to `COc1ccccc1N1CCN(C(c2cccs2)C(C)NC(=O)c2cccs2)CC1` (stereo not given), for which the outcome in experiment [1], in experiment [2], in experiment [3], in [4], in [5] and in [6] was inactive. In addition, the outcome in experiment [7], in [8], in [9], in experiment [11], in experiment [12] and in [13] was inactive. The outcome in experiment [14], in [15] and in [16] was inactive. The activation in [10] is 23.5% (active).
As for `O=C(c1sc2ccccc2c1Cl)N(Cc1cccs1)C1CCS(=O)(=O)C1` (stereo not given), the activation was 265% (active) in [1], 79% (active) in experiment [2], 35% (active) in [10] and 12% (active) in experiment [12]. Further, the outcome in experiment [3], in [4], in [5], in experiment [6], in [7] and in [8] was inactive. Moreover, the outcome in [9], in [11], in experiment [13], in experiment [14], in [15] and in experiment [16] was inactive.
Consider `CN(C)C(CNc1ncnc2sc3c(c12)CCCC3)c1ccco1` (stereo not given), for which, in experiment [1], the activation is 110% (active). Also, the outcome in experiment [2], in [3], in experiment [4], in experiment [5], in experiment [6] and in [7] was inactive. Also, the result in experiment [8], in [9], in [10], in experiment [11], in experiment [12] and in experiment [13] was inactive. In addition, the outcome in [14], in experiment [15] and in experiment [16] was inactive.
Regarding `COC(=O)C1=C(C)N(Cc2ccccc2)C(=NCCc2ccccn2)N[C@H]1c1cccc(F)c1`, the activation in experiment [1] was 109% (active); in experiment [10], 77% (active); in experiment [12], 44.2% (active). In addition, the result in experiment [2], in [3], in [4], in experiment [5], in experiment [6] and in [7] was inactive. For the same compound, the outcome in experiment [8], in [9], in experiment [11], in experiment [13], in [14] and in experiment [15] was inactive. For the same compound, the result in experiment [16] was inactive.
Turning to `CC(c1cccnc1)N(CCN(C)C)C(=O)Nc1ccc(Cl)c(Cl)c1` (stereo not given), the result in [1], in experiment [2], in [3], in experiment [4], in experiment [5] and in [6] was inactive. The outcome in experiment [7], in experiment [8], in experiment [9], in [11], in experiment [12] and in experiment [13] was inactive. Also, the outcome in experiment [14], in experiment [15] and in experiment [16] was inactive. Besides, the activation in [10] was 34% (active).
As to `CCOC(=O)C1(CCCc2ccccc2)CCN(Cc2cn(CC)nc2C)CC1`, the activation was 153% (active) in experiment [1], 76% (active) in experiment [2] and 84% (active) in experiment [10]. Further, the outcome in experiment [3], in experiment [4], in experiment [5], in experiment [6], in [7] and in [8] was inactive. Further, the call in [9], in experiment [11], in experiment [12], in [13], in [14] and in experiment [15] was inactive. Besides, the result in experiment [16] was inactive.
As for `COc1ccc(C(=O)NC(=S)NNC(=O)c2c(-c3ccccc3)noc2C)cc1OC`, the result in [1], in experiment [2], in [3], in experiment [4], in [5] and in experiment [6] was inactive. Besides, the outcome in experiment [7], in [8], in experiment [9], in experiment [11], in experiment [13] and in [14] was inactive. Besides, the outcome in [15] and in [16] was inactive. For the same compound, the results for the activation in experiment [10] and in [12] were 39% (active) and 24.4% (active), respectively.
`CN(C)C(CNC(=S)Nc1ccc(F)cc1)c1cccnc1` (stereo not given): the activation was 95% (active) in [1], 82% (active) in [2] and 28.5% (active) in [10]. The outcome in [3], in experiment [4], in [5], in experiment [6], in [7] and in experiment [8] was inactive. Moreover, the call in experiment [9], in experiment [11], in [12], in experiment [13], in experiment [14] and in [15] was inactive. The result in [16] was inactive.
Regarding `Cc1csc2c(N3CCN(C(=O)NC(C)(C)C)CC3)ncnc12`, the activation in experiment [1] is 92% (active); in [12], 36.7% (active). The outcome in experiment [2], in experiment [3], in [4], in experiment [5], in [6] and in experiment [7] was inactive. Besides, the outcome in experiment [8], in [9], in experiment [10], in [11], in experiment [13] and in experiment [14] was inactive. For the same compound, the result in experiment [15] and in [16] was inactive.
As to `CCc1nc(NCCc2ccccn2)c2nnn(Cc3ccccc3F)c2n1`, the activation in experiment [1] was 154% (active); in [10], 49% (active); in experiment [12], 36.2% (active). Besides, the outcome in experiment [2], in experiment [3], in experiment [4], in [5], in experiment [6] and in experiment [7] was inactive. The outcome in experiment [8], in experiment [9], in experiment [11], in experiment [13], in [14] and in [15] was inactive. Besides, the outcome in experiment [16] was inactive.
`CN(CCc1nc2ccc(Cl)cc2[nH]1)Cc1nc(CC2CC2)no1`: the activation in [1] was 115% (active); in experiment [12], 23.4% (active). The outcome in experiment [2], in experiment [3], in [4], in [5], in [6] and in [7] was inactive. For the same compound, the result in experiment [8], in experiment [9], in experiment [10], in experiment [11], in [13] and in experiment [14] was inactive. For the same compound, the result in experiment [15] and in experiment [16] was inactive.
Consider `O=C(NC(=S)NNC(=O)[C@H]1C[C@@H]1c1ccccc1)c1cccc(F)c1`, for which the activation in experiment [1] was 213% (active); in [12] it was 140% (active); in [15], 30.6% (active). Also, the result in experiment [2], in [3], in experiment [4], in experiment [5], in experiment [6] and in experiment [7] was inactive. Also, the result in [8], in experiment [9], in experiment [10], in experiment [11], in experiment [13] and in experiment [14] was inactive. Further, the result in experiment [16] was inactive.

The record behind these values is PubChem BioAssay.
